The values below come from PubChem BioAssay (Tox21).

A short description of experiment [1]: qHTS assay to identify small molecule antagonists of the thyroid receptor (TR) signaling pathway (AID 743065). Also: nearly all actives have a fitted effect of over 55% in size. Also: potency is read from the fitted curve at half-maximal effect. In outline: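 GH3.TRE-Luc rat pituitary cells (two TREs driving luciferase) were dosed with compound, then stimulated with 1 nM T3 (final) for 23.5 h at 37 C. ONE-Glo luminescence was the read-out, with CellTiter-Fluor fluorescence as the cytotoxicity counter-screen.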
On the technique in general: Quantitative high-throughput screening tests each substance at several concentrations.

For experiment [2], the system named is thyroid hormone receptor (rat, GH3 cells). Kind of experiment: qHTS assay to identify small molecule agonists of the thyroid receptor (TR) signaling pathway (AID 743066; calls by dose curve).
The target of experiment [3] is Estrogen receptor (Homo sapiens) (UniProt P03372). Kind of experiment: qHTS assay to identify small molecule antagonists of the estrogen receptor alpha (ER-alpha) signaling pathway (AID 743069; active = well fitted curve in the direction sought with a large enough effect in the signal ratio in the repeat runs, not every such curve was filed as active; the % refers to the signal ratio). An outline of the steps: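 Reporter cells (ER-alpha-bla, HEK293 background) are conditioned overnight in stripped-serum medium (2% charcoal-stripped FBS). Compound and 17beta-estradiol exposure runs 18 hr at 37C, 5% CO2.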
Sequence of Estrogen receptor (Homo sapiens) (P03372 whole entry, looked up): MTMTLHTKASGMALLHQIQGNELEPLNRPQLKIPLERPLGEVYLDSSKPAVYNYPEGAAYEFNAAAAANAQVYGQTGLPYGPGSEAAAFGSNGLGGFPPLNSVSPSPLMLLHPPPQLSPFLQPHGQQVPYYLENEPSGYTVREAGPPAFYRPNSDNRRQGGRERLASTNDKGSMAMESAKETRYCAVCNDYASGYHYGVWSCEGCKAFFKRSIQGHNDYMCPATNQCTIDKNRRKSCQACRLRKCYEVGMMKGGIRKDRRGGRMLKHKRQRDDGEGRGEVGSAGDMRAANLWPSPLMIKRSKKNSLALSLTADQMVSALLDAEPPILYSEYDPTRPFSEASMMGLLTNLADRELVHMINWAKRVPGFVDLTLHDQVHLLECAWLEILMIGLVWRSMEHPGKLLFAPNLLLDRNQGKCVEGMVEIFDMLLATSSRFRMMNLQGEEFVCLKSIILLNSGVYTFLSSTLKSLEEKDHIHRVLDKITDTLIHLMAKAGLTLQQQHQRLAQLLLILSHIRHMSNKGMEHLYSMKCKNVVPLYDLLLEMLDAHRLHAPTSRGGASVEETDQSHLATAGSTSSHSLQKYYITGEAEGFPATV

Experiment [4] is described as follows: qHTS assay to identify small molecule antagonists of the estrogen receptor alpha (ER-alpha) signaling pathway - cell viability counter screen (AID 743074; calls by dose curve;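 also: HEK293 cells carrying ER-alpha-UAS-bla reporter stimulated with 17beta-estradiol; nearly all actives have a fitted effect of over 45% in size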).
Experiment [5] has as its target Estrogen receptor (Homo sapiens) (UniProt P03372). Kind of experiment: qHTS assay to identify small molecule agonists of the estrogen receptor alpha (ER-alpha) signaling pathway (AID 743075; calls by dose curve;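 also: HEK293 GripTite cells with ER-alpha and UAS-driven beta-lactamase reporter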).
For experiment [6] the target is unchanged. In words: qHTS assay to identify small molecule agonists of the estrogen receptor alpha (ER-alpha) signaling pathway using the BG1 cell line (AID 743079). Also: nearly all actives have a fitted effect of over 20% in size. Also: potency is read from the fitted curve at half-maximal effect. The note with it: BG1Luc4E2 cells, ERE-luciferase agonist, 22 h.
A short description of experiment [7]: qHTS assay to identify small molecule antagonists of the estrogen receptor alpha (ER-alpha) signaling pathway using the BG1 cell line (AID 743080; calls by dose curve;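 also: BG1 cells stimulated with 17beta-estradiol alongside compound; nearly all actives have a fitted effect of over 25% in size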). An outline of the steps: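 BG1Luc4E2, endogenous ER-alpha, 4xERE-luc; 5 d charcoal-stripped FBS, phenol red free; 24 h plating; cpd + 17beta-estradiol 21.5 h, 37 C/5% CO2; CellTiter-Fluor viability 30 min, then ONE-Glo luciferase 30 min RT.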

Experiment [8] deals with Aromatase (Homo sapiens) (UniProt P11511). Kind of experiment: qHTS assay to identify aromatase inhibitors (AID 743083). Also: nearly all actives have a fitted effect of over 55% in size.
Sequence of Aromatase (Homo sapiens) (P11511 whole entry, looked up): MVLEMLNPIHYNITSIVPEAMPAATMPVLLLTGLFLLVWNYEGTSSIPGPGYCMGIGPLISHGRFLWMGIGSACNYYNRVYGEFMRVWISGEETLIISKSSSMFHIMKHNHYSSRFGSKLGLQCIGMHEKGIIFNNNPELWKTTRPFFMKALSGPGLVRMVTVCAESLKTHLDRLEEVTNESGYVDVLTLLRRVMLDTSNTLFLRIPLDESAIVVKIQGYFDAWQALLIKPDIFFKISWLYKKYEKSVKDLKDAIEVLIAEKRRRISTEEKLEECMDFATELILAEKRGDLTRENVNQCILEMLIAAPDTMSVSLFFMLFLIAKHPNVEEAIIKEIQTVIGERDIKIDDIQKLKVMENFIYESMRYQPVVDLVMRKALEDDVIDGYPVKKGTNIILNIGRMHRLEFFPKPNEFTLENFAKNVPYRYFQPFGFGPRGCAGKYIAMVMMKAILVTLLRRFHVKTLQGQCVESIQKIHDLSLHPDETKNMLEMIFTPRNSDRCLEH
The nature of experiment [9]: qHTS assay to identify aromatase inhibitors - cell viability counter screen (AID 743084).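 Also: cells stimulated with testosterone during compound exposure; nearly all actives have a fitted effect of over 55% in size.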
Experiment [10] has as its target Aryl hydrocarbon receptor (Homo sapiens) (UniProt P35869). In words: qHTS assay to identify small molecule that activate the aryl hydrocarbon receptor (AhR) signaling pathway (AID 743085).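 Also: HG2L7.5c1 human HepG2 liver cells with stably integrated DRE-driven firefly reporter; nearly all actives have a fitted effect of over 15% in size.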 In outline:
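Luminescence (ONE-Glo) from a dioxin-responsive-element luciferase reporter in HG2L7.5c1 HepG2 cells after 24 hr compound exposure at 37C; viability measured by CellTiter-Fluor fluorescence beforehand.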

The nature of experiment [11]: qHTS assay to identify small molecule that activate the aryl hydrocarbon receptor (AhR) signaling pathway - cell viability counter screen (AID 743086).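 Also: HepG2 liver cells carrying the AhR DRE luciferase reporter; nearly all actives have a fitted effect of over 45% in size.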 An outline of the steps: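 HepG2-AhR-luc (HG2L7.5c1) cells, 4000/well, treated 24 h at 37 C with compound; viability measured as CellTiter-Fluor fluorescence after 30 min in the same wells as the luciferase read.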
In experiment [12] the target is Peroxisome proliferator-activated receptor gamma (Homo sapiens) (UniProt P37231). In words: qHTS assay to identify small molecule agonists of the peroxisome proliferator-activated receptor gamma (PPARg) signaling pathway (AID 743094; active = well fitted activation curve with a large enough effect in the signal ratio in the repeat runs, not every such curve was filed as active; the % refers to the signal ratio). An outline of the steps: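 Compounds dissolved in DMSO were added to PPARg UAS-bla HEK293H cells for 17 h at 37C, and reporter expression was quantified by fluorescence intensity after 1 h with LiveBLAzer B/G FRET substrate.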
Sequence of Peroxisome proliferator-activated receptor gamma (Homo sapiens) (P37231 whole entry, looked up): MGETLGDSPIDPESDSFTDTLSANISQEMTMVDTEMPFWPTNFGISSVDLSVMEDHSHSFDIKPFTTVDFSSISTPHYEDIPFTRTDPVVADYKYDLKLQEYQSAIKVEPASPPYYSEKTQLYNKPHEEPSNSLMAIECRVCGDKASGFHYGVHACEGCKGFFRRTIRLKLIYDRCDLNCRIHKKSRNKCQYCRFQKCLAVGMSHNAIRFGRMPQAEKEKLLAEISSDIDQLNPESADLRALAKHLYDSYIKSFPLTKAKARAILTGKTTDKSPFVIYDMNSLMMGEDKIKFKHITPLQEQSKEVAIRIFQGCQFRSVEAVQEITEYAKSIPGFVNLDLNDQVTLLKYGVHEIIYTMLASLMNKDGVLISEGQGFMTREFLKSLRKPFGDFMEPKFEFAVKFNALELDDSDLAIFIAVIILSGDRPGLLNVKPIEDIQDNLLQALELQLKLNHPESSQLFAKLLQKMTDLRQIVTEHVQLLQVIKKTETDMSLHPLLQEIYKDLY

Experiment [13] in a line: qHTS assay for small molecule agonists of the antioxidant response element (ARE) signaling pathway (AID 743202; active = well fitted activation curve with a large enough effect in the signal ratio in the repeat runs, not every such curve was filed as active; the % refers to the signal ratio). An outline of the steps:
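Agonist mode reporter screen: HepG2 cells with ARE-controlled beta-lactamase are incubated with test compounds for 16 h at 37 C, and beta-lactamase activity is measured as fluorescence of cleaved B/G FRET substrate.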

The nature of experiment [14]: qHTS assay for small molecule activators of the heat shock response signaling pathway - cell viability counter screen (AID 743209). Also: nearly all actives have a fitted effect of over 50% in size. An outline of the steps:
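Readout: CellTiter-Glo luminescence, 30 min at room temperature. System: HSE-bla HeLa cells, 1500/well, plated overnight. Treatment: compounds in DMSO, 5 h at 37 C.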

A short description of experiment [15]: qHTS assay to identify small molecule agonists of the peroxisome proliferator-activated receptor delta (PPARd) signaling pathway - cell viability counter screen (AID 743211). Also: nearly all actives have a fitted effect of over 55% in size. An outline of the steps:
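Viability was measured as CellTiter-Glo luminescence (30 min, room temperature) in the same wells as the beta-lactamase readout. GeneBLAzer PPARd UAS-bla HEK293H cells received compound after 5 h plating and were incubated 17 h at 37 C.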

Experiment [16] is described as follows: qHTS assay to identify small molecule antagonists of the estrogen receptor alpha (ER-alpha) signaling pathway using the BG1 cell line - cell viability counter screen (AID 743081).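 Also: compound given together with 17beta-estradiol as the ER stimulus; nearly all actives have a fitted effect of over 45% in size.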
The nature of experiment [17]: qHTS assay to identify small molecule antagonists of the peroxisome proliferator-activated receptor gamma (PPARg) signaling pathway - cell viability counter screen (AID 743194). Also: nearly all actives have a fitted effect of over 55% in size. Particulars: Potency: co-treated with 50 nM rosiglitazone. An outline of the steps:
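Cytotoxicity counter screen in PPARg-bla HEK293H cells, same wells as reporter assay. Compounds plus 50 nM rosiglitazone (final) for 17 h at 37 C, then viability read by CellTiter-Glo luminescence.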

Experiment [18] is described as follows: qHTS assay for small molecule agonists of the antioxidant response element (ARE) signaling pathway - cell viability counter screen (AID 743203; calls by dose curve; also: nearly all actives have a fitted effect of over 55% in size). In outline:
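Following 16 hrs of compound treatment at 37C, HepG2 cells with an ARE-controlled beta-lactamase gene were lysed with CellTiter-Glo. Luminescence was read after 30 min at room temperature.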

Experiment [19] is described as follows: qHTS assay for small molecule activators of the heat shock response signaling pathway (AID 743210; active = well fitted activation curve with a large enough effect in the signal ratio in the repeat runs, with a control signal flat, not every such curve was filed as active; the % refers to the signal ratio;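 also: HeLa cells with beta-lactamase reporter driven by heat shock elements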). In outline: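 Quantitative high-throughput format using an engineered HeLa line in which heat shock response elements drive beta-lactamase; after 5 h with compound, cells received a B/G FRET substrate and fluorescence was read.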
Experiment [20] deals with Peroxisome proliferator-activated receptor gamma (Homo sapiens) (UniProt P37231). Kind of experiment: qHTS assay to identify small molecule antagonists of the peroxisome proliferator-activated receptor gamma (PPARg) signaling pathway (AID 743191; calls by dose curve; also: nearly all actives have a fitted effect of over 30% in size). An outline of the steps: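 GeneBLAzer PPARg UAS-bla HEK293H cells, 5 h post-plating, exposed to compounds 17 h at 37C. LiveBLAzer B/G FRET substrate added for 1 h at room temperature; beta-lactamase reporter read by fluorescence intensity.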

Where “and” joins values, the source holds several entries; their conditions need not be identical. Identical values can stand only once. Records with an inconclusive call do not appear. Unmarked numbers belong to inactive results. Calls of active or inactive are those of the source. Unless noted, calls follow the shape of the dose curve; as a rule, active = well fitted curve in the direction sought with a large enough effect in the repeat runs; inconclusive = weak or mixed curves; inactive = no such curve, though single readings can be large; an effect the other way counts as inactive or inconclusive.
% is scaled to controls: 0 for no effect and ±100 for the full control effect.

Sequence of Aryl hydrocarbon receptor (Homo sapiens) (P35869 whole entry, looked up): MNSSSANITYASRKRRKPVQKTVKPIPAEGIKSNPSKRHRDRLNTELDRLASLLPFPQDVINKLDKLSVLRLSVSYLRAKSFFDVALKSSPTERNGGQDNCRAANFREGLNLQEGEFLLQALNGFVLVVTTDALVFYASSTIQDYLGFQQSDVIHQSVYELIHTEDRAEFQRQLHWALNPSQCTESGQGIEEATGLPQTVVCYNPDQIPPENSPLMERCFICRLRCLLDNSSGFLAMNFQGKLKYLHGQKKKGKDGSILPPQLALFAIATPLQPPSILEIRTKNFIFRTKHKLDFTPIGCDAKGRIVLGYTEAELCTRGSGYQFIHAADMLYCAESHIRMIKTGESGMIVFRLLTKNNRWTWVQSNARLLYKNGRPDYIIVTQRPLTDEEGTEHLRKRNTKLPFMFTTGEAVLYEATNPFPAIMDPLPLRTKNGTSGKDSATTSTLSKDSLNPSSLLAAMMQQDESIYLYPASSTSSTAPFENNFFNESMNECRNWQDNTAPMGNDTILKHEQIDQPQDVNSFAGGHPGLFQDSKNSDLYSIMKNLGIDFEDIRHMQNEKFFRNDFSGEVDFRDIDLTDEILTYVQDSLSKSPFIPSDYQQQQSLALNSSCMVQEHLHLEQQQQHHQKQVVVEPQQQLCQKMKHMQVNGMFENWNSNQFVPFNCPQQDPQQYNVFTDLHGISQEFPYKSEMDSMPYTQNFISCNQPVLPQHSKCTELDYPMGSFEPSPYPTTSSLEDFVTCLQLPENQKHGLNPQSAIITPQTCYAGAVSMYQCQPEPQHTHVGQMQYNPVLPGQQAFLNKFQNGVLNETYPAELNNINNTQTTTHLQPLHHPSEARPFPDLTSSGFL

With `Cc1ncsc1CCCl`, the Potency entry in experiment [1], in experiment [2], in experiment [3], in experiment [5], in experiment [7] and in experiment [8] was “inactive” throughout. Also, the Potency entry in [9], in experiment [10], in experiment [13], in experiment [14] and in [15] was “inactive” throughout. The outcome in experiment [4], in experiment [11] and in experiment [12] was inactive. In addition, the activation in experiment [6] (at 70.3 µM (top of the series)) is 1.72%.
Consider `CCN(CC)c1nc(C)cc(OP(=S)(OC)OC)n1`, for which the Potency in [1] was 61.1 µM (active). The Potency entry in [2], in [3], in experiment [5], in [7], in experiment [16] and in experiment [9] was “inactive” in each case. Besides, the Potency entry in experiment [17], in [18], in experiment [14] and in experiment [15] was “inactive” throughout. Moreover, the call in experiment [4], in experiment [11], in experiment [12] and in [19] was inactive. The activation in [6] (at 70.3 µM (top of the series)) was 4.15%.
For `Nc1cnn(-c2ccccc2)c(=O)c1Cl`, the Potency result in [1], in experiment [2], in [3], in experiment [5], in experiment [7] and in [16] was “inactive” throughout. Moreover, the Potency result in [8], in experiment [9], in experiment [17], in experiment [13], in experiment [18] and in [14] was “inactive” each time. Besides, the Potency result in experiment [15] was “inactive”. For the same molecule, the molecule was called inactive in [4], in experiment [11] and in experiment [12]. Moreover, the activation in experiment [6] (at 70.3 µM (top of the series)) is 6.72%.
As for `COc1ncc(F)c2nc(S(=O)(=O)Nc3c(F)cccc3F)nn12`, the Potency entry in experiment [1], in [2], in experiment [3], in experiment [5], in experiment [7] and in experiment [16] was “inactive” each time. In addition, the Potency entry in experiment [8], in experiment [9], in [10], in [17], in [13] and in [18] was “inactive” throughout. The Potency result in experiment [14] and in [15] was “inactive” each time. Also, the molecule was called inactive in experiment [4], in experiment [11] and in experiment [19]. For the same molecule, the activation in [6] (at 70.3 µM (top of the series)) was -3.47%.
As to `O=C(CCCN1CCC(n2c(=O)[nH]c3ccccc32)CC1)c1ccc(F)cc1`, the Potency result in experiment [1], in experiment [2], in experiment [3], in experiment [5], in experiment [7] and in experiment [16] was “inactive” throughout. Further, the Potency entry in experiment [8], in [9], in experiment [17], in experiment [14] and in [15] was “inactive” each time. The molecule was classed as inactive in [4], in experiment [11] and in experiment [12]. For the same molecule, the activation in experiment [6] (at 32.5 µM (top of the series)) is -6.79%.
Turning to `CSc1nc(N=[N+]=[N-])nc(NC(C)C)n1`, the Potency result in experiment [1], in experiment [2], in experiment [3], in [5], in [7] and in experiment [16] was “inactive” throughout. Besides, the Potency entry in [8], in experiment [9], in [10], in experiment [17], in [18] and in experiment [14] was “inactive” in each case. For the same molecule, the Potency result in experiment [15] was “inactive”. Besides, the outcome in [4], in experiment [11], in [12] and in experiment [19] was inactive. The activation in experiment [6] (at 70.3 µM (top of the series)) is 2.14%.
On to `OC(Cn1cncn1)(c1ccc(F)cc1)c1ccccc1F` (stereo not given), for which the Potency entry in [1], in experiment [2], in experiment [3], in experiment [5], in experiment [7] and in [16] was “inactive” in each case. In addition, the Potency entry in [9], in [10], in [20], in [13], in experiment [18] and in experiment [14] was “inactive” each time. In addition, in experiment [15], the Potency entry was “inactive”. The result in experiment [4], in experiment [11], in experiment [12] and in experiment [19] was inactive. The activation in [6] (at 70.3 µM (top of the series)) is -1%.
As for `CCOP(=S)(OCC)SCSc1ccc(Cl)cc1`, the Potency entry in experiment [1], in experiment [2], in experiment [3], in experiment [5], in experiment [7] and in experiment [16] was “inactive” throughout. The Potency entry in [8], in experiment [9], in experiment [10], in experiment [17], in [18] and in [14] was “inactive” each time. Besides, the Potency entry in [15] was “inactive”. For the same molecule, the molecule was classed as inactive in experiment [4], in [11], in experiment [12] and in experiment [19]. Also, the Potency in experiment [6] is 26.6 µM (active) and 24.3 µM (active).
